Measurements reported in PMC8384837, “Expanding the binding specificity for RNA recognition by a PUF domain”.

Target: PUM1 PUF domain R5-KFA (Homo sapiens, UniProt Q14671 828-1176, C1007K;R1008F;Q1011A)
Experiment: yeast three-hybrid, YBZ-1, SC-Leu-His + 0.5 mM 3-AT, 4 days
Conditions: tags: N-Gal4 AD-HA kept; label: inside an RPR1-promoter hybrid RNA with tandem MS2 sites; ssRNA
Method in brief: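 Pumilio-1 PUF domain libraries, randomized (NNK) at the three base-contacting residues of each repeat, were co-expressed with matching RNA elements from a centromeric plasmid in strain YBZ-1 (LexA–MS2 coat fusion, HIS3 reporter). Transformants were plated on SC-Leu (input) and SC-Leu-His + 0.5 mM 3-AT (selection) for four days, and repeat regions were PCR-amplified and Illumina-sequenced. The interaction score is the log2 change in variant frequency from input to selection, with pseudocount 1 where absent.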

PUM1 PUF domain R5-KFA, sequence (Q14671 828-1176 C1007K/R1008F/Q1011A): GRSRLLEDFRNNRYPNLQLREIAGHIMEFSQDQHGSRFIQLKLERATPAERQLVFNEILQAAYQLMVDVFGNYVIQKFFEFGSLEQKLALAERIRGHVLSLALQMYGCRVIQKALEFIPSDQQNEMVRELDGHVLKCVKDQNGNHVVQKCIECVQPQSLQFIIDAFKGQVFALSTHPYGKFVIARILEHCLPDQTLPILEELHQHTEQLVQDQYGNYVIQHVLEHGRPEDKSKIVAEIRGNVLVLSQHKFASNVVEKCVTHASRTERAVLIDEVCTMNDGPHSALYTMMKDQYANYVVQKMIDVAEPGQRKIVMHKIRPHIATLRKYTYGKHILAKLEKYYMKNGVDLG

Sequence	binding signal
GGCUAGAACUAGUGGAUCCCCCGGCGCCCGGCGGCUCGAGCCCGGGUAAGUGUCAAUAGUCUGCAUGCCGCCGGGCGCCAUGCCUGCAGGUCGACUCUAGAAAACAUG	4.46 log2 enrichment (interaction score)
GGCUAGAACUAGUGGAUCCCCCGGCGCCCGGCGGCUCGAGCCCGGGUAAGUGUUAAUAGUCUGCAUGCCGCCGGGCGCCAUGCCUGCAGGUCGACUCUAGAAAACAUG	4.8 log2 enrichment (interaction score)
GGCUAGAACUAGUGGAUCCCCCGGCGCCCGGCGGCUCGAGCCCGGGUAAGUGUAAAUAGUCUGCAUGCCGCCGGGCGCCAUGCCUGCAGGUCGACUCUAGAAAACAUG	4.26 log2 enrichment (interaction score)
